Measurements reported in the supplement of paper PMC12819154, “High-throughput peptide-centric local stability assay extends protein–ligand identification to membrane proteins, tissues and bacteria” (Nature Structural & Molecular Biology, 2025).

compound: CN[C@@H]1C[C@H]2O[C@@](C)([C@@H]1OC)n1c3ccccc3c3c4c(c5c6ccccc6n2c5c31)C(=O)NC4 [staurosporine]; test: log2 fold change of tryptic peptide abundance, ligand vs vehicle (limited proteolysis) (log2 ratio); higher = more trypsin-susceptible (destabilized); details: ligand concentration: 20 uM; sample: K562 cleared lysate; digestion: 4 min, 22 C (HT-PELSA RT4min, Orbitrap Astral)

Sequence of UniProt Q96S94 (Q96S94 whole entry): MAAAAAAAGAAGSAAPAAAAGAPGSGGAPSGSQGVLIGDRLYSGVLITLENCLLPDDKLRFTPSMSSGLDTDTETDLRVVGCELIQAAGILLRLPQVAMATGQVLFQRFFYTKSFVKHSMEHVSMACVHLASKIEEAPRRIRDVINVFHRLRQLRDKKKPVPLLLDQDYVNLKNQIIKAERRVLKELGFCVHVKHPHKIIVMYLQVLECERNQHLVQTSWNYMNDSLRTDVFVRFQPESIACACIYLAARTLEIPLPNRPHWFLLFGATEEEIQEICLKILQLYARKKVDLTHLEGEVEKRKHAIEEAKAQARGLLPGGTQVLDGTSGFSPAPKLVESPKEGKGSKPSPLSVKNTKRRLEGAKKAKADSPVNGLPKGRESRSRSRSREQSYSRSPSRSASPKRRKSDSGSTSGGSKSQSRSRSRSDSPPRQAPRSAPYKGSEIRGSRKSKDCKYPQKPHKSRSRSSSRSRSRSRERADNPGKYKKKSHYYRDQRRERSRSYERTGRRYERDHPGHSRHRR
Sequence of UniProt P45983 (P45983 whole entry): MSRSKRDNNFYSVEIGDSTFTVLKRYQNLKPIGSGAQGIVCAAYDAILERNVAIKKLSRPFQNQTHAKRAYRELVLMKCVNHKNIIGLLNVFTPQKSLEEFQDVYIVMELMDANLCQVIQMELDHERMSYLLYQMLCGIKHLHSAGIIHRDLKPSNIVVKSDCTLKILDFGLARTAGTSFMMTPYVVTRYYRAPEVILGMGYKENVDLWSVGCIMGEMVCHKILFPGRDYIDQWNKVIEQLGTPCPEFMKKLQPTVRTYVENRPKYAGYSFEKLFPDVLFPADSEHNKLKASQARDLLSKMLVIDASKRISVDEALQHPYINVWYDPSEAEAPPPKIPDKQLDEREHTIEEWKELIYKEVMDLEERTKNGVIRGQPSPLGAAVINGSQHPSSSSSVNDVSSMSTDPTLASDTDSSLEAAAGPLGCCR
Sequence of UniProt O43353 (O43353 whole entry): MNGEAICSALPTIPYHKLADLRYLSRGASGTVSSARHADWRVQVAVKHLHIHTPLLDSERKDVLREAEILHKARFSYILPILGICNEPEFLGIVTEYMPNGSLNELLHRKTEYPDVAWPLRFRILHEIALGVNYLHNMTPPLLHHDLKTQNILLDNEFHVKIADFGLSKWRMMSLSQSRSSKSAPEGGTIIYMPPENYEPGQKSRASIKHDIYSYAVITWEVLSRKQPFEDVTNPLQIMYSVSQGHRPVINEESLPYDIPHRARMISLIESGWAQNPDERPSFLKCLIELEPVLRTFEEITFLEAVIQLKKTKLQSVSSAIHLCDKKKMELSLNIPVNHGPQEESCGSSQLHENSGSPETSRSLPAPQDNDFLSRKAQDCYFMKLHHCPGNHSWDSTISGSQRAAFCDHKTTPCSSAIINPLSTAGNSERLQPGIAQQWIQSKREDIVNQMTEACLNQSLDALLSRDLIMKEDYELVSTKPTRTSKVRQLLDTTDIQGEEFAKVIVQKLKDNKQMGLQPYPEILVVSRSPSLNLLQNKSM
Sequence of UniProt Q92564 (Q92564 whole entry): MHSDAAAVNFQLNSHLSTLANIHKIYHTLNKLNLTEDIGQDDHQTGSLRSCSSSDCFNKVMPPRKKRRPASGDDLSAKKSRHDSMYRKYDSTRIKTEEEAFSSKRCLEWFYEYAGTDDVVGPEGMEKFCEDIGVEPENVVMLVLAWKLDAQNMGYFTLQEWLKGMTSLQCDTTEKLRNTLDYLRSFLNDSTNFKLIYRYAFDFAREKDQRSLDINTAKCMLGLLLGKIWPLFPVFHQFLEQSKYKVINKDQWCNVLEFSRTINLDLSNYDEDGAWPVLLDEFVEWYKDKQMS
Sequence of UniProt Q29RF7 (Q29RF7 whole entry): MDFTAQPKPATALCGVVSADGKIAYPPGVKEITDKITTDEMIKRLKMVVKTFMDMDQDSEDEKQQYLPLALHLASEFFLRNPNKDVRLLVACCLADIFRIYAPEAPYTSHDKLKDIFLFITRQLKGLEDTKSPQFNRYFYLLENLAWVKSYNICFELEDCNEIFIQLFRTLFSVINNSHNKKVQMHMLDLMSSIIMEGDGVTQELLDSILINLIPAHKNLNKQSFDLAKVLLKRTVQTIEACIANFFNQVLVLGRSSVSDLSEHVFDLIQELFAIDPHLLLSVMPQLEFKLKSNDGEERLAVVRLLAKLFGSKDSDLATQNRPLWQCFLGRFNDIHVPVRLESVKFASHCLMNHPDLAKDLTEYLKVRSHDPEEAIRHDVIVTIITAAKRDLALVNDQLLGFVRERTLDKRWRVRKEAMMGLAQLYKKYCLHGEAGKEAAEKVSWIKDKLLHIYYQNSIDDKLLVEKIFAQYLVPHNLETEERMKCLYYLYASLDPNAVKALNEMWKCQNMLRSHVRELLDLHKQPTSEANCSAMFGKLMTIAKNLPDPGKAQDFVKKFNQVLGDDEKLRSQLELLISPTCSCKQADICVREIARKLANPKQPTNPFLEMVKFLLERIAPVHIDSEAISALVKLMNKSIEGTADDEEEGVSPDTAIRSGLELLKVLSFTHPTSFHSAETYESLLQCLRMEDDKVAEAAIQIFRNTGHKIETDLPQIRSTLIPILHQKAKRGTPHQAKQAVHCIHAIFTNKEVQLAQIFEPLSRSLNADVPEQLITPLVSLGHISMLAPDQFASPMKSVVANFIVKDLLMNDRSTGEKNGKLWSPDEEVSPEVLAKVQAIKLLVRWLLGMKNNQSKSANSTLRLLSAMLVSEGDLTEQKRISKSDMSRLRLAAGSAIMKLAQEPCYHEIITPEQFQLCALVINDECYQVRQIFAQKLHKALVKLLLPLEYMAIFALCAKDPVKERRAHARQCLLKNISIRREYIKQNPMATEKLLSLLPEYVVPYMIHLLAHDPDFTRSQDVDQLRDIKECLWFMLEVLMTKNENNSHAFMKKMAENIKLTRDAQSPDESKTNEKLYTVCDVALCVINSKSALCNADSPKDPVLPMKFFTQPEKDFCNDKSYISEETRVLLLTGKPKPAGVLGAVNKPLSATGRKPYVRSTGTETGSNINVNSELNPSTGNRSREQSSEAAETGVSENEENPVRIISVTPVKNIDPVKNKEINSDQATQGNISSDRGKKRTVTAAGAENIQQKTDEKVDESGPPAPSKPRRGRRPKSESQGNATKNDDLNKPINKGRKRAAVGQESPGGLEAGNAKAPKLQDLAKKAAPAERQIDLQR
Sequence of UniProt O14802 (O14802 whole entry): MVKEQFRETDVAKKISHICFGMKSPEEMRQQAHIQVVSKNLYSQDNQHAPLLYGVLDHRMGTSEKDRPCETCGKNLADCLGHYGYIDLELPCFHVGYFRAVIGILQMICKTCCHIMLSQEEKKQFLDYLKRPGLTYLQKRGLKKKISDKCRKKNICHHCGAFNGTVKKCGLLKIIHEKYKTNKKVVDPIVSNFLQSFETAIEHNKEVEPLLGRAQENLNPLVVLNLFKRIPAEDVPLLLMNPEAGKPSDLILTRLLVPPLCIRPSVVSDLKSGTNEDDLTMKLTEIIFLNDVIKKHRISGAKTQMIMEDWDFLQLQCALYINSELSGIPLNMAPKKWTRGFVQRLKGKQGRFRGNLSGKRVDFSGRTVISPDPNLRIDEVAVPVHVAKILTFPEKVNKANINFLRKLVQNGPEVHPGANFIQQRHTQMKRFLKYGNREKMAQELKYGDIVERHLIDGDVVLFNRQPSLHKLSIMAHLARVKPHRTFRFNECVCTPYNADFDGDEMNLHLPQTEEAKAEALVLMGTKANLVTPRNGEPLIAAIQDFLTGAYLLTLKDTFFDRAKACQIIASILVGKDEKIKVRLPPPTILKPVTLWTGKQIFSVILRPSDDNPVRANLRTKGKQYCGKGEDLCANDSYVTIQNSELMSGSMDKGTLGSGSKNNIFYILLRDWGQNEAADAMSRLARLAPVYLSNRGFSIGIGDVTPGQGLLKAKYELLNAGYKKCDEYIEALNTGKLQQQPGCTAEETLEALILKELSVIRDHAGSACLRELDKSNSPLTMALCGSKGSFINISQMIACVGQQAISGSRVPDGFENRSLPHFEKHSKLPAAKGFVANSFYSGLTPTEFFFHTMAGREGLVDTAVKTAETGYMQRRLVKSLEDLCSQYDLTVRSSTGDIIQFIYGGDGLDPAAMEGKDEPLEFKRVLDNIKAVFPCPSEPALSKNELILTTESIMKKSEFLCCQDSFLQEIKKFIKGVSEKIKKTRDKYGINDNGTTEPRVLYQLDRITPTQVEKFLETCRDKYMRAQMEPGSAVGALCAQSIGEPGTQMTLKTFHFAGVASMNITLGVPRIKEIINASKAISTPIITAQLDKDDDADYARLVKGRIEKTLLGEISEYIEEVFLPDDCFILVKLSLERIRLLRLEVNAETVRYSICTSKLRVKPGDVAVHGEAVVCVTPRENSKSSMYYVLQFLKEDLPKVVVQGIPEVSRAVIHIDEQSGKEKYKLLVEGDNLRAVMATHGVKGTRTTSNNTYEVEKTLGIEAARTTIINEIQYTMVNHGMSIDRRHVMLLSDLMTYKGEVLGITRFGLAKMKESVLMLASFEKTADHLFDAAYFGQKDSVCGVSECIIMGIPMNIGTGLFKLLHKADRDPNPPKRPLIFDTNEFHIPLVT

Target | log2 fold change
BCR (peptide sequence: RAAQAPDGASEPR, peptide start residue: 79) (UniProt P11274) | 0.577
CCNL2 (peptide sequence: HSMEHVSMACVHLASK, peptide start residue: 118) (UniProt Q96S94) | -1.06
POLR3A (peptide sequence: ISHICFGMK, peptide start residue: 15) (UniProt O14802) | 0.539
RIPK2 (peptide sequence: KTEYPDVAWPLR, peptide start residue: 110) (UniProt O43353) | -0.494
MED12 (peptide sequence: NVSFNPAK, peptide start residue: 61) (UniProt Q93074) | 0.555
PDS5A (peptide sequence: SHDPEEAIRHDVIVTIITAAK, peptide start residue: 369) (UniProt Q29RF7) | 0.622
DCUN1D4 (peptide sequence: YAFDFAR, peptide start residue: 144) (UniProt Q92564) | 1.53
UniProt P45983 (peptide sequence: MLVIDASK, peptide start residue: 301) | -1.77
